A short description of assay [1]: compounds binding Alexa647 anti-His antibody – biochemical, small-molecule microarray, 635 nm fluorescence, artefact control for SMM control protein annotation, primary screen (AID 1128).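 Further: score merges feature fluorescence with signal-to-noise for each printed compound spot.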 Conditions: higher = more signal.
Assay [2] relates to Human papillomavirus type 1a E7 protein (residues 1-88). The assay can be described thus: HPV1a E7 small-molecule binders, primary screen, biochemical, small-molecule microarray, residues 1-88, 635 nm (AID 1129). Conditions: small-molecule microarray binding, fluorescence 635 nm; higher = more signal.
The target in assay [3] is Focal adhesion kinase 1 (Homo sapiens) (UniProt Q05397). Nature of the assay: PTK2 protein binding on printed compound slides – biochemical, small-molecule microarray, 635/667 nm fluorescence, BSA, DTT, primary screen (AID 1130).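 Further: composite of spot emission at 667 nm and signal to noise over triplicate slides.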 Conditions: 635 nm fluorescence, higher = more signal.
Sequence of Focal adhesion kinase 1 (Homo sapiens) (Q05397 whole entry, looked up): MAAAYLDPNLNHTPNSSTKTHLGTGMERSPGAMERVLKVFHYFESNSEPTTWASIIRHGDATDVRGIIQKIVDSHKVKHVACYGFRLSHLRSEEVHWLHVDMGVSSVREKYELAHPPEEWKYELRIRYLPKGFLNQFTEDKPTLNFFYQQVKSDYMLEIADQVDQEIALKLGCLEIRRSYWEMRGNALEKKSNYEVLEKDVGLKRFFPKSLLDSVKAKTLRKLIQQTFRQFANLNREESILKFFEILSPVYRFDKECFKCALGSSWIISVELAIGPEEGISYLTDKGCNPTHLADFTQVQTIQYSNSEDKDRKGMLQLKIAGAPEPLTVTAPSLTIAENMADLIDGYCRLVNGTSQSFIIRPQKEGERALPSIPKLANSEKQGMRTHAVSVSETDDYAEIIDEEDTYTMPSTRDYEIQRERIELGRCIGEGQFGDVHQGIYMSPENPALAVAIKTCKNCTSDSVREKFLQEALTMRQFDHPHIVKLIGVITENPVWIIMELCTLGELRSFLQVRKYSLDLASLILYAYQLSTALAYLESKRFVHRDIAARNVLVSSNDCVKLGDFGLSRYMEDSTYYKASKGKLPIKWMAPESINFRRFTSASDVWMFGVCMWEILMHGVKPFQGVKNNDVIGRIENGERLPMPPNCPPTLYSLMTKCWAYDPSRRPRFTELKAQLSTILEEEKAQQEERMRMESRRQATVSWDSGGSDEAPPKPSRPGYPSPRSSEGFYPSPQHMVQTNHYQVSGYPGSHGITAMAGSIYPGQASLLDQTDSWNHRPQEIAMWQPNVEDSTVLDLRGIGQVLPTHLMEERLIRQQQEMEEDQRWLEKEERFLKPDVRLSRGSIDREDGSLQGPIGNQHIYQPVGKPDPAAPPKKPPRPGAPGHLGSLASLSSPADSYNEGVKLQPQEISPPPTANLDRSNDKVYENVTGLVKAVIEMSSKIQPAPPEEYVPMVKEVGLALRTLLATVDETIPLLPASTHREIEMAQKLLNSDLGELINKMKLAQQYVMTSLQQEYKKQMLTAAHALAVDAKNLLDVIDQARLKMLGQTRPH
Assay [4] has as its system Fibrinogen (Alexa647-labelled). Nature of the assay: Alexa647-fibrinogen binding to printed small molecules – biochemical, small-molecule microarray, 635/667 nm fluorescence, artefact control for SMM control-protein annotation, profiling panel (AID 1131).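 Further: z-score merges 667 nm fluorescence with per-spot signal-to-noise over triplicate slides.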 To be noted: fibrinogen-A647 binding fluorescence, higher = more signal.
Assay [5] concerns the target Follistatin (Homo sapiens) (UniProt P19883). The assay can be described thus: FST protein binding to printed compounds – biochemical, small-molecule microarray, 635/667 nm fluorescence, primary screen (AID 1132). Conditions: 635 nm fluorescence, higher = more signal.
In assay [6] the target is Fibroblast growth factor 2 (Homo sapiens) (UniProt P09038). Nature of the assay: basic fibroblast growth factor binding to printed compounds – biochemical, small-molecule microarray, 635/667 nm fluorescence, primary screen (AID 1133). Conditions: FGF2, fluorescence 635/667, higher = more signal.
Sequence of Fibroblast growth factor 2 (Homo sapiens) (P09038 whole entry, looked up): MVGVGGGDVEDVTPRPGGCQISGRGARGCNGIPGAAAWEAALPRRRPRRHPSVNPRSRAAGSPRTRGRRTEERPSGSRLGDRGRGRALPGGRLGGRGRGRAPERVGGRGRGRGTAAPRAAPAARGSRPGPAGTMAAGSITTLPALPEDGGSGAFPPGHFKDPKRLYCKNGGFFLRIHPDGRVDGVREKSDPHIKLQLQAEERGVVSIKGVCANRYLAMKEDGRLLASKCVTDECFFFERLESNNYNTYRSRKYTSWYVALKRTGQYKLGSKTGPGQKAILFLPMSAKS
A short description of assay [7]: JC-1 mitochondrial potential readout, lung cancer cells – cell-based, A549, JC-1 fluorescence, basal, 24 h, 100 nL, profiling panel (AID 1138).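 Further: A549 lung adenocarcinoma cells under basal conditions with no added stimulus; test concentration not given here.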 To be noted: higher = more signal.
The test system of the next assay is Lefty1. The assay can be described thus: Lefty1 protein binding to printed compounds – biochemical, small-molecule microarray, 635/667 nm fluorescence, primary screen (AID 1139). Conditions: fluorescence 635/667, higher = more signal.
For assay [8], the system named is wheat germ agglutinin (Triticum aestivum), Alexa647-labelled. Nature of the assay: Alexa647-WGA lectin binding to printed small molecules – biochemical, small-molecule microarray, 635/667 nm fluorescence, artefact control for SMM control-protein annotation, profiling panel (AID 1140).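 Further: score merges 667 nm feature emission with signal to noise over triplicate slides.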 To be noted: WGA-A647 binding, 635 nm fluorescence, higher = more signal.
In assay [9] the target is Luciferin 4-monooxygenase (Photinus pyralis) (UniProt P08659). The assay can be described thus: inhibition of purified Photinus pyralis luciferase – biochemical, luminescence, purified enzyme, 2006 set, primary screen (AID 1141).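 Further: cell-free assay with purified firefly luciferase at 100 ng per well in PBS; test concentration not given here.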 Conditions: purified firefly luciferase, SteadyGlo luminescence, 30 min; higher = more signal, called active from +8 up or from −8 down.
Sequence of Luciferin 4-monooxygenase (Photinus pyralis) (P08659 whole entry, looked up): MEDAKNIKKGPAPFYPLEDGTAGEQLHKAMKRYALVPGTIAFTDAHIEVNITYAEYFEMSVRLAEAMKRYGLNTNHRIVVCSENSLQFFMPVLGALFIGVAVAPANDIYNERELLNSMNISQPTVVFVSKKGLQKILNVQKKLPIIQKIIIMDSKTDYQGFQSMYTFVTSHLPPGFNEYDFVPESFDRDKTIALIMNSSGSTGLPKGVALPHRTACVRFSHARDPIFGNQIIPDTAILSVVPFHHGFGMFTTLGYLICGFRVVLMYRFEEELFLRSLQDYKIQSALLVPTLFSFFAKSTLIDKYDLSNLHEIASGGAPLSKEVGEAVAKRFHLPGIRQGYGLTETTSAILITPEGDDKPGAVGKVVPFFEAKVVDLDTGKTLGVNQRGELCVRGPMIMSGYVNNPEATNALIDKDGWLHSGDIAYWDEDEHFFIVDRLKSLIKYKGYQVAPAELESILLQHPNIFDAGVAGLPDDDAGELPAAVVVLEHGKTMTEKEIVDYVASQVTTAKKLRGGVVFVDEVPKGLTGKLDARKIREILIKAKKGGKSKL

The source of these data is PubChem BioAssay.

Activity calls are given as the source filed them.

Sequence of Follistatin (Homo sapiens) (P19883 whole entry, looked up): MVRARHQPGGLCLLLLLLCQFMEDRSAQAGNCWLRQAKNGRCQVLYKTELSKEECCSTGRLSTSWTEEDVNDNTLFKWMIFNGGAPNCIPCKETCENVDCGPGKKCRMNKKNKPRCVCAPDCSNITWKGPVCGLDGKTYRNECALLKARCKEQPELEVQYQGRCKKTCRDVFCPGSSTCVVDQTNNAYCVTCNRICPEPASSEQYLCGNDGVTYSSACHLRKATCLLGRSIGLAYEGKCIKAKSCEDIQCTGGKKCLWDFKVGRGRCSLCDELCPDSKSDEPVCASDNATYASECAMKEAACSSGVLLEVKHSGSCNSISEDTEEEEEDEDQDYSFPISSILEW

For the compound `CCCCCN1CC=CC23O[C@@H]4/C=C\CCC(C)OC(=O)C4[C@H]2C(=O)N(C(CO)C(C)C)[C@@H]3C1=O` (stereo not given in full), the composite z-score was 1.03 in assay [1]; -0.46 in assay [2]; 1.94 in assay [3]; -1.41 in assay [4]; 0.032 in assay [5]; -0.318 in assay [6]. Further, the composite z-score was determined as 0.287 in the assay on Lefty1 and 1.41 in assay [8]. Moreover, the figures for the z-score in assay [7] and in assay [9] were -0.87 and 0.551 (inactive), respectively.
As for `O=C(NCc1ccc(F)cc1)[C@H]1C[C@H]2C(=O)NCC(=O)N2[C@H]1c1ccc(O)cc1`, the composite z-score in assay [1] was 1.63; in assay [2] it was -0.121; in assay [3] it was 0.0061; in assay [4], 0.611; in assay [5] it was 1.45; in assay [6], 1.89. For the same compound, the composite z-score in the assay with Lefty1 came to 1.35; in assay [8] it was 0.187. The z-score in assay [7] is 0.576; in assay [9], -0.0852 (inactive).
Take `Cc1cc(C)c(C(O)C2C=CC3C(=O)N(c4ccccc4)C(=O)C3N2Nc2ccccc2F)c(C)c1` (stereo not given): the composite z-score was 1.29 in assay [1]; -0.103 in assay [2]; 0.39 in assay [3]; 0.859 in [4]; 0.0286 in assay [5]; -0.435 in assay [6]. In addition, the composite z-score was -0.589 in the assay with Lefty1 and 0.403 in assay [8]. Besides, the figures for the z-score in assay [7] and in assay [9] were -0.909 and -0.746 (inactive), respectively.
Regarding `COc1cc(NN2C(C(O)c3ccc(N(C)C)cc3)C=CC3C(=O)N(c4ccccc4)C(=O)C32)cc(OC)c1OC` (stereo not given), the composite z-score is 0.555 in [1]; 1.03 in assay [2]; 0.0507 in assay [3]; 0.945 in assay [4]; 1.22 in [5]; -0.223 in assay [6]. Besides, the results for the composite z-score (with Lefty1; in assay [8]) were 0.0646 and 0.885, respectively. The z-score in assay [7] was 0.0531; in [9] it was 0.11 (inactive).
In the case of `CCOC(=O)C[C@H]1[C@H](OC(=O)c2ccc(C(=O)c3ccccc3)cc2)[C@@H](NC(=O)c2ccc3ccccc3n2)c2cc(OCCCO)ccc2N1C(=O)Cc1ccc(OC)cc1`, the composite z-score in assay [1] is -0.249; in assay [2] it was 0.656; in assay [3], 0.0555; in [4], 0.692; in [5], 0.259; in assay [6], 0.52. Further, the composite z-score with Lefty1 amounted to 0.208; in [8], 0.207. Besides, the values for the z-score in assay [7] and in assay [9] were -0.44 and 0.541 (inactive), respectively.
For `CC[C@@H]1O[Si](C(C)C)(C(C)C)c2c1cc(-c1cc(C)c(OC)c(C)c1)nc2-c1ccc(Oc2ccccc2)cc1`, the composite z-score in [1] is -0.23; in assay [2] it was -0.772; in [3] it was -0.29; in [4], -1.22; in [5], -0.261; in [6] it was -0.315. Moreover, the composite z-score is 0.287 in the assay on Lefty1 and 0.1 in assay [8]. Also, the z-score in [7] was -0.413; in assay [9], 1.09 (inactive).
As for `Cc1ccc(S[C@]2(C(=O)NCC(F)(F)F)CC(=O)N(Cc3cc(C(F)(F)F)cc(C(F)(F)F)c3)[C@@H]2c2ccc(CO)cc2)cc1`, the composite z-score is 1.86 in [1]; -1.33 in [2]; -0.237 in assay [3]; -1.09 in assay [4]; -0.192 in assay [5]; -0.897 in assay [6]. For the same compound, the composite z-score was -0.126 in the assay with Lefty1 and -0.744 in assay [8]. Moreover, the values for the z-score in assay [7] and in assay [9] were 0.0304 and -0.46 (inactive), respectively.
On to `CCOC(=O)C1=C[C@@H](C(C)(C)C)N(S(=O)(=O)c2ccc(C)cc2)[C@H]1c1cccc2ccccc12`, for which the composite z-score was 1.15 in assay [1]; 0.716 in assay [2]; 0.191 in [3]; 0.896 in [4]; 0.466 in assay [5]; -0.195 in assay [6]. Moreover, the composite z-score in the assay on Lefty1 was found to be 0.139; in [8], 0.437. Moreover, the figures for the z-score in assay [7] and in assay [9] were 2.89 and 0.908 (inactive), respectively.
In the case of `OCCCC1=CC(c2ccc(CN3CCCC3)cc2)N(Cc2cc3c(cc2Br)OCO3)CC1` (stereo not given), the composite z-score in assay [1] is 0.448; in [2], 0.049; in assay [3] it was 0.172; in [4], 0.65; in assay [5] it was 1.07; in assay [6] it was 0.262. The composite z-score in the assay with Lefty1 came out at 0.695; in assay [8] it was 0.266. In addition, the figures for the z-score in [7] and in assay [9] were 0.157 and 0.391 (inactive), respectively.
`C=CCC(OC(C)=O)[C@@H]1[C@@H](N(Cc2cccc3ccccc23)C(=O)Cc2ccc(OC)cc2)c2cc(OCCCO)ccc2N1C(=O)c1ccc(-c2ccccc2)cc1` (stereo not given in full): the composite z-score in [1] is -0.328; in assay [2], -0.127; in [3], 0.0862; in assay [4], 0.701; in assay [5], 0.662; in assay [6] it was 0.394. The values for the composite z-score (in the assay with Lefty1; in [8]) were -0.47 and 0.297, respectively. The z-score in assay [7] is 0.0256; in assay [9] it was 0.828 (inactive).
`CCOC(=O)C[C@H]1[C@H](OC(=O)c2cc3ccccc3oc2=O)[C@@H](NC(=O)CC(C)C)c2cc(OCCCO)ccc2N1C(=O)c1ccc2ccccc2n1`: the composite z-score in [1] was found to be 0.672; in assay [2] it was 0.686; in assay [3], 0.223; in assay [4], 0.807; in [5] it was 1.03; in assay [6], 1.51. For the same compound, the composite z-score in the assay on Lefty1 came to 0.903; in [8], 0.0235. In addition, the values for the z-score in assay [7] and in assay [9] were -0.551 and 0.425 (inactive), respectively.
Consider `CCCN1C(=O)[C@]2(Cc3ccccc31)N=C(c1ccc(OCCCO)cc1)O[C@@H]2c1ccccc1`, for which the composite z-score in assay [1] is 1.18; in assay [2], 1.22; in [3], 0.867; in [4], 0.971; in [5], 1.3; in assay [6] it was 0.716. In addition, the composite z-score with Lefty1 was determined as 0.56; in [8], 1.11. In addition, the z-score in assay [7] is -0.23; in [9], -0.133 (inactive).
On to `COc1ccc([Si](C)(C)[C@@H]2[C@@H](CC(=O)N(CCO)Cc3ccccc3)O[C@]3(C(=O)N(Cc4cccc(N5CCCCC5=O)c4)c4ccccc43)[C@H]2C)cc1`, for which the composite z-score in assay [1] is 0.112; in assay [2], 0.869; in [3] it was 0.518; in assay [4] it was -0.451; in assay [5], 1.15; in assay [6], 0.361. For the same compound, the composite z-score turned out to be 1.46 in the assay with Lefty1 and 0.349 in assay [8]. Further, the z-score in assay [7] is -0.171; in [9] it was 0.151 (inactive).
Turning to `Cc1ccc(S[C@]2(C(=O)O)CC(=O)N(C3CCCCC3)[C@@H]2c2ccc(CO)cc2I)cc1`, the composite z-score in assay [1] is 0.96; in assay [2], 1.22; in [3], -0.155; in assay [4], 0.745; in assay [5] it was 1.19; in [6], 0.101. The composite z-score in the assay with Lefty1 is -0.163; in [8] it was 0.89. Moreover, the z-score in assay [7] is -0.996; in assay [9], 0.453 (inactive).
`COCCCNC(=O)[C@@H]1c2ccccc2C(=O)N(C(C)C)[C@H]1c1ccc(CO)cc1`: the composite z-score in [1] was -0.255; in assay [2], -0.264; in assay [3], 0.37; in assay [4], -0.335; in assay [5], 0.681; in assay [6], 0.105. Besides, the composite z-score in the assay on Lefty1 was -0.109; in assay [8] it was -0.199. Also, the z-score is 0.448 in assay [7] and -0.604 (inactive) in assay [9].
With `C=CC[C@@]1(C(=O)NCCCOC)N=C(c2ccc(OCCCO)cc2)O[C@@H]1c1ccccc1N=[N+]=[N-]`, the composite z-score in assay [1] was determined as 2.2; in [2], 1.21; in assay [3], 0.474; in assay [4], 1.03; in assay [5], 1.28; in [6] it was 0.0912. Further, the composite z-score in the assay on Lefty1 is -0.115; in assay [8] it was 0.736. Also, the z-score in assay [7] is 1.3; in [9], -3.67 (inactive).
Take `C=CCNC(=O)[C@@H]1[C@H]2C(=O)O[C@H](c3ccccc3)[C@H](c3ccccc3)N2[C@H](c2ccccc2OCCO)[C@@]12C(=O)Nc1ccc(C#CCCO)cc12`: the composite z-score was determined as 0.169 in assay [1]; 0.723 in assay [2]; 0.415 in [3]; 0.862 in assay [4]; 1.43 in assay [5]; 1.62 in [6]. In addition, the composite z-score in the assay with Lefty1 was found to be 1.32; in assay [8], 0.5. In addition, the z-score in assay [7] was 0.861; in assay [9], 0.467 (inactive).
